Laboratory results: ChEMBL document CHEMBL4513216, “Probing the Open Global Health Chemical Diversity Library for Multistage-Active Starting Points for Next-Generation Antimalarials” (ACS Infect Dis, 2020)
The campaign covered roughly 69,000 compounds. About 8,600 (12%) showed an effect of 50% or more. What follows is part of a selection rich in strong results, with near analogues and random picks from the rest.

tested on: Plasmodium berghei; assay: Screen against P. berghei liver stage (PbLuc), transformed with Luciferase, at 10uM; format: functional, HepG2; conditions: tested at 10 uM

| SMILES | INHIBITION |
| --- | --- |
| CCc1cc(CN(C)C(=O)c2cnon2)on1 | -40.6% |
| Cc1ccc(NC2CCCN(CCCc3ccccc3)C2)nn1 (stereo not drawn) | 35.7% |
| Cc1nc(CN(C)C2CCN(CCC(=O)N3CCOCC3)C2)no1 (stereo not drawn) | 51.1% |
| Cc1nn(C)c(Cl)c1C1CCCN1C(=O)c1ccc2c(c1)COC2 (stereo not drawn) | 7.12% |
| CC(C)c1cc(N2CCC(C(C)N3CCCC3)CC2)n2nccc2n1 (stereo not drawn) | 73% |
| c1ccc(CN2CCN(c3ccc4nncn4n3)CC2)nc1 | 7.67% |
| NC(=O)c1cc2c(nc1Oc1ccccc1CN1CCCCC1)CCC2 | 27.4% |
| COc1cccc2cc(CNC(=O)N3CCC(C(N)=O)CC3)oc12 | -36.1% |
| CCN1C[C@@H]2C[C@H](C(=O)Nc3ccccc3)[C@H](C1)O2 | 1.94% |
| Cc1ccc(CNC(=O)C2=NOC3(CCCNC3)C2)cc1 (stereo not drawn) | -13.1% |
| COc1cccc(C=CCCN2CCN(S(C)(=O)=O)CC2)c1 | -104% |
| CCN(CC)CC(=O)N1CCN(c2nc(C)cc(OC)n2)CC1 | 2.54% |
| O=C(NCCCO)c1nc(-c2ccc3cc[nH]c3c2)no1 | -108% |
| Cc1ccc(N2CCc3ncnc(C)c3CC2)nn1 | 35.8% |
| COc1ccc(-c2noc(C(N)CCSC)n2)cc1 (stereo not drawn) | 36.2% |
| Cc1ccc(-c2noc(C3CCN3C(=O)c3ccc(=O)[nH]n3)n2)s1 (stereo not drawn) | 4.505% |
| CC(c1cccc(-c2nccn2CCc2cn[nH]c2)c1)N(C)C (stereo not drawn) | 85.9% |
| CCN1CCOC(CNCc2ccc(OCc3ccccn3)cc2)C1 (stereo not drawn) | 3.5% |
| CC(C)n1nnc2c(sc3nc(N4CCOCC4)c4c(c32)CCC4)c1=O | 28.6% |
| CCNC(=O)CNCc1c(C(C)C)nn(C)c1N1CCOCC1 | 11.35% |
| CNc1ncc(C(=O)N2CCCC(CO)(CCCOC)C2)cn1 (stereo not drawn) | 31.3% |
| CCOC1COC2(CCN(Cc3ccc(F)cc3)CC2)C1 (stereo not drawn) | -24.5% |
| CN1CCN(C2CCN(CCOc3cccc(Cl)c3)CC2)C1=O | 51.1% |

| SMILES | INHIBITION |
| --- | --- |
| CCN(CC)Cc1cnc2n1CCN(Cc1c(C)noc1C)CC2 | 27.5% |
| CCN(CC)CC(=O)N1CCCCC1c1nc(C)cs1 (stereo not drawn) | -67.3% |
| O=C(CCCc1cn[nH]c1)N1C[C@@H](CN2CCOCC2)[C@@H](CO)C1 | 2.3% |
| Cc1cnc2n(c1=O)CC(C(=O)Nc1ccccc1Cl)CS2 (stereo not drawn) | -17% |
| CCOc1ccc(S(=O)(=O)N(C)Cc2cnn(CC)c2)cc1 | 55.7% |
| Cc1cc(C2CCCN2C(=O)c2csc(-c3cnn(C)c3)n2)on1 (stereo not drawn) | -1.445% |
| CC1(c2ccc(Br)cc2)CC(=O)N(CCC(N)=O)C1=O (stereo not drawn) | -48.3% |
| CCOC(=O)CNc1nc(C(C)(C)C)nc2c1cnn2C | 51.3% |
| CC(C)(N)C(=O)N1CCCC1c1cncc(Oc2ccc(F)cc2)n1 (stereo not drawn) | 31.1% |
| Cc1ccccc1C(=O)NC[C@@H]1CCN(C(=O)c2cccn2C)C[C@H]1O | 17.4% |
| N#Cc1ccc(OC2CCN(C(=O)Cc3cccs3)CC2)nc1 | 65.7% |
| CC1(c2ncc(CN3CCSCC3)cn2)CCCCO1 (stereo not drawn) | 40.95% |
| Cc1cc(C)n(CC2CCN(CC(O)Cn3cccn3)CC2)n1 (stereo not drawn) | -12.2% |
| O=C(c1cc[nH]n1)N1CCCC1C1CCN(Cc2ccccc2)CC1 (stereo not drawn) | 37.9% |
| CCS(=O)(=O)Nc1ccc2c(c1)OCC(C)(C)C(=O)N2C | 25.8% |
| CC(=O)Nc1ccc(CCC2(NC(=O)C3CCCO3)CCCCC2)cn1 (stereo not drawn) | -1.16% |
| Cc1ccc(C(=O)N2CCN(CCCSCC#N)CC2)cc1F | 5.41% |
| O=C(c1ccc[nH]1)N1CCc2ccc(S(=O)(=O)N3CCOCC3)cc2C1 | 6.99% |
| COc1ccc(CN2C[C@@H]3OCCN(CC4CCCO4)[C@@H]3C2)cc1 (stereo partly drawn) | 27.9% |
| COCCN1C[C@@H](c2ccccc2)[C@@]2(CCN(CC(=O)N(C)C)C2=O)C1 | -4.82% |
| CC[C@@H]1N(Cc2ccncc2)CCC[C@]12CCC(=O)N2C | 18.6% |
| Cc1ccc(N2CC3(COCCN(Cc4nccs4)C3)OCC2=O)s1 (stereo not drawn) | -17% |
| CC(C)NC(=O)CCN1CCCC1c1cccc2c1OCCO2 (stereo not drawn) | 35.4% |

| SMILES | INHIBITION |
| --- | --- |
| COCC(=O)N1CC[C@@H]2O[C@@H](COCc3csc(C)n3)CC[C@@H]21 | 27.3% |
| CCc1nc(CC)n(CC(=O)NCc2ccccc2C)n1 | 37.6% |
| CCn1cc(CN2C[C@@H]3CC[C@H]2CN(C(=O)c2cnccn2)C3)cn1 | 21.5% |
| Cc1nccn1CCCN1CCC(c2nccn2CC2CCC2)CC1 | 60.2% |
| Cc1ccccc1N1CC(c2nnc(N)s2)CC1=O (stereo not drawn) | -37.1% |
| CCN1CCC(c2nc3ccc(NC(C)C)cn3n2)CC1 | 26.4% |
| Cc1ccc(OCC2CCCN(c3cc(C(N)=O)ccn3)C2)cc1 (stereo not drawn) | 26.5% |
| COCC(=O)NCc1cc(=O)n2c(n1)CN(Cc1ccco1)CCC2 | 47.5% |
| CC(C)C[C@H](N)COc1cccc(F)c1Oc1cccc(Cl)c1 | 83.3% |
| COc1ccc2c(c1)NC(=O)C2OC(=O)Cc1ccccc1C (stereo not drawn) | 58.5% |
| COc1ccsc1C(=O)NC1CCN(c2ccc(C#N)cc2)CC1 | 52.6% |
| CC[C@@]1(O)CCN(Cc2cc(C3CCCCC3)no2)C[C@H]1O | 56.6% |
| CNC(=O)[C@@H]1[C@@H](c2ccccc2)CN2CCN(Cc3cccs3)C[C@H]12 | 41.1% |
| O=C(c1cc2ccccc2[nH]1)N1CCCCC1Cn1cccn1 (stereo not drawn) | 48.1% |
| CN(Cc1ccncc1)C1COC2(CCN(Cc3ccsc3)CC2)C1 (stereo not drawn) | 49.7% |
| Cc1ccc(N2CCCC(NCc3ccc4c(c3)OCCO4)C2)nn1 (stereo not drawn) | -19.4% |
| Cc1ccc(-c2nc(CNCC3CN(C)CCO3)cs2)o1 (stereo not drawn) | 41.4% |
| Cc1ccccc1C(C(=O)N(C)CCc1cn[nH]c1)N(C)C (stereo not drawn) | 54.4% |
| N#Cc1cc2c(=O)n(CC(O)Cc3ccccc3)ccc2[nH]c1=O (stereo not drawn) | 25.9% |
| COC(=O)c1ccc(CN[C@@H]2COC[C@H]2Cc2cc(C)no2)cc1 | 0.301% |
| CCN(Cc1ccncc1)Cc1cn(-c2ccccc2)nn1 | 5.33% |
| CC(C)c1nc(C2CCCN2CC(=O)Nc2cccnc2)no1 (stereo not drawn) | -17.6% |
